# Experiments:
# Test in all cases: PBM binding z-score (relative to random genomic background probes); higher = stronger binding; sequences stand for … in GC…GCGATTGACAGCGTAGAATGAAGG
# [1] = test system: PPARg:RXRa DBDmut IVT, anti-RXR (DBD mutation: RXRa K156A/R161A, NR concentration 270 nM, RXRa partner concentration 90 nM)
# In short: (§1)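 Binding z-scores were set against random background probes. The data came from custom Agilent 4×180K protein-binding microarrays carrying double-stranded probes with 34-nt variable regions, incubated 1 h with ligand-free nuclear receptor dimers. Partner-specific antibodies detected binding, and scanned fluorescence was regression-normalized.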
# [2] = test system: PPARg:RXRa IVT, anti-PPARg (NR concentration 270 nM, RXRa partner concentration 90 nM)
# In short: as §1
# [3] = test system: PPARg DBDmut:RXRa IVT, anti-PPARg (DBD mutation: PPARg1 K132A/R137A, NR concentration 270 nM, RXRa partner concentration 90 nM)
# In short: as §1
# [4] = test system: PPARg DBDmut IVT, anti-PPARg (DBD mutation: PPARg1 K132A/R137A, NR concentration 270 nM)
# In short: as §1
# [5] = test system: PPARg homodimer (NR concentration 180 nM)
# In short: as §1
# [6] = test system: PXR:RXRa (NR concentration 270 nM, RXRa partner concentration 90 nM)
# In short: as §1
# [7] = test system: PXR homodimer (NR concentration 270 nM)
# In short: as §1
# [8] = test system: RARa:RXR (NR concentration 270 nM, RXRa partner concentration 90 nM)
# In short: as §1
# [9] = test system: RARa homodimer (NR concentration 270 nM)
# In short: as §1
# [10] = test system: RARb:RXRa (NR concentration 270 nM, RXRa partner concentration 90 nM)
# In short: as §1
sequence,measurement,setting,value
GCGACTGGGGCATCAGCAGGTGACCATAACTTAA,PBM binding z-score,[1],4.17
same,PBM binding z-score,[2],3.33
same,PBM binding z-score,[3],-0.697
same,PBM binding z-score,[4],-0.862
same,PBM binding z-score,[5],0.0227
same,PBM binding z-score,[6],-0.51
same,PBM binding z-score,[7],-0.76
same,PBM binding z-score,[8],-0.136
same,PBM binding z-score,[9],-0.252
same,PBM binding z-score,[10],0.702
ATCTCTAGGTAACCAAGTTCATTGAATGCCGAAC,PBM binding z-score,[1],3.59
same,PBM binding z-score,[2],3.08
same,PBM binding z-score,[3],1.78
same,PBM binding z-score,[4],1.57
same,PBM binding z-score,[5],1.37
same,PBM binding z-score,[6],3.97
same,PBM binding z-score,[7],7.05
same,PBM binding z-score,[8],1.72
same,PBM binding z-score,[9],1.19
same,PBM binding z-score,[10],1.75
AGAACAAGGGCAATGAGTTGATAGCACGGGTGGC,PBM binding z-score,[1],2.52
same,PBM binding z-score,[2],1.75
same,PBM binding z-score,[3],0.287
same,PBM binding z-score,[4],-0.527
same,PBM binding z-score,[5],0.058
same,PBM binding z-score,[6],0.978
same,PBM binding z-score,[7],4.14
same,PBM binding z-score,[8],0.000148
same,PBM binding z-score,[9],-0.325
same,PBM binding z-score,[10],2.2
GCAGACAGGCGAAACGCAGGTAACTCAGGGTGGC,PBM binding z-score,[1],-0.782
same,PBM binding z-score,[2],-0.814
same,PBM binding z-score,[3],-1.19
same,PBM binding z-score,[4],-1.5
same,PBM binding z-score,[5],-0.436
same,PBM binding z-score,[6],-0.82
same,PBM binding z-score,[7],-0.795
same,PBM binding z-score,[8],-0.316
same,PBM binding z-score,[9],-1.37
same,PBM binding z-score,[10],-0.55
GATACACGGTCAGCTAGAGGCCAGAGTATGGAAA,PBM binding z-score,[1],-0.219
same,PBM binding z-score,[2],0.135
same,PBM binding z-score,[3],-0.178
same,PBM binding z-score,[4],-0.554
same,PBM binding z-score,[5],0.453
same,PBM binding z-score,[6],-0.394
same,PBM binding z-score,[7],-0.5
same,PBM binding z-score,[8],0.205
same,PBM binding z-score,[9],-0.0449
same,PBM binding z-score,[10],2.51
CGTCGAAGGTCAAAGGTCAGTGAAGAGATGACGG,PBM binding z-score,[1],3.46
same,PBM binding z-score,[2],5.8
same,PBM binding z-score,[3],1.49
same,PBM binding z-score,[4],1.99
same,PBM binding z-score,[5],5.11
same,PBM binding z-score,[6],7.05
same,PBM binding z-score,[7],1.1
same,PBM binding z-score,[8],8.65
same,PBM binding z-score,[9],2.42
same,PBM binding z-score,[10],5.92
CCTGCTAGGTCACTGGTCAGCTAAAGCAGCTCGC,PBM binding z-score,[1],4.87
same,PBM binding z-score,[2],4.51
same,PBM binding z-score,[3],0.683
same,PBM binding z-score,[4],-0.736
same,PBM binding z-score,[5],1.51
same,PBM binding z-score,[6],1.27
same,PBM binding z-score,[7],-0.378
same,PBM binding z-score,[8],2.08
same,PBM binding z-score,[9],-0.0661
same,PBM binding z-score,[10],3.92
CCTTACGGGTCACGAGGTTATAGAACGACGAGCG,PBM binding z-score,[1],4.22
same,PBM binding z-score,[2],5.47
same,PBM binding z-score,[3],0.77
same,PBM binding z-score,[4],0.157
same,PBM binding z-score,[5],2.71
same,PBM binding z-score,[6],4.54
same,PBM binding z-score,[7],0.292
same,PBM binding z-score,[8],6.07
same,PBM binding z-score,[9],0.736
same,PBM binding z-score,[10],4.73
CCTACTGGGCCAAAGGTTATTGATTCCAATGCTC,PBM binding z-score,[1],5.27
same,PBM binding z-score,[2],5.88
same,PBM binding z-score,[3],0.256
same,PBM binding z-score,[4],-0.287
same,PBM binding z-score,[5],0.925
same,PBM binding z-score,[6],1.39
same,PBM binding z-score,[7],0.0532
same,PBM binding z-score,[8],2.34
same,PBM binding z-score,[9],-0.256
same,PBM binding z-score,[10],1.53
TCTTGTAGATCAACAGGAGGTTGAGAAAGATCGA,PBM binding z-score,[1],1.36
same,PBM binding z-score,[2],0.267
same,PBM binding z-score,[3],0.852
same,PBM binding z-score,[4],-0.116
same,PBM binding z-score,[5],-0.716
same,PBM binding z-score,[6],0.0835
same,PBM binding z-score,[7],-0.557
same,PBM binding z-score,[8],0.0993
same,PBM binding z-score,[9],-0.378
same,PBM binding z-score,[10],-0.147
ACTAGCAGGCCAAGGGTCACGCAAGATTAGTCCG,PBM binding z-score,[1],1.52
same,PBM binding z-score,[2],4.53
same,PBM binding z-score,[3],0.585
same,PBM binding z-score,[4],-0.153
same,PBM binding z-score,[5],2.62
same,PBM binding z-score,[6],4.25
same,PBM binding z-score,[7],-0.0194
same,PBM binding z-score,[8],5.33
same,PBM binding z-score,[9],0.787
same,PBM binding z-score,[10],4.2
CAAACTAGGTCCCCGGAAGGTCAAAGTCCGCATG,PBM binding z-score,[1],4
same,PBM binding z-score,[2],4.13
same,PBM binding z-score,[3],0.31
same,PBM binding z-score,[4],0.647
same,PBM binding z-score,[5],3.1
same,PBM binding z-score,[6],3.72
same,PBM binding z-score,[7],1.36
same,PBM binding z-score,[8],3.99
same,PBM binding z-score,[9],0.686
same,PBM binding z-score,[10],3.24
TCTGCTAGGTCAACGACGGTCAGCTAATCTGCTA,PBM binding z-score,[1],3.89
same,PBM binding z-score,[2],3.94
same,PBM binding z-score,[3],0.0425
same,PBM binding z-score,[4],0.346
same,PBM binding z-score,[5],0.772
same,PBM binding z-score,[6],2.08
same,PBM binding z-score,[7],-0.714
same,PBM binding z-score,[8],2.4
same,PBM binding z-score,[9],-1.12
same,PBM binding z-score,[10],4.13
GCGCCTGGGGCATCAGCAGGTTACCATAACTTAA,PBM binding z-score,[1],-0.452
same,PBM binding z-score,[2],-0.359
same,PBM binding z-score,[3],-1.03
same,PBM binding z-score,[4],-1.67
same,PBM binding z-score,[5],-0.0775
same,PBM binding z-score,[6],0.0887
same,PBM binding z-score,[7],-0.879
same,PBM binding z-score,[8],0.514
same,PBM binding z-score,[9],-1.02
same,PBM binding z-score,[10],0.937
TCATATAGTTAAATGCTAGGTGAAAGTCCGATCT,PBM binding z-score,[1],2.22
same,PBM binding z-score,[2],0.879
same,PBM binding z-score,[3],0.746
same,PBM binding z-score,[4],1.69
same,PBM binding z-score,[5],1.11
same,PBM binding z-score,[6],0.631
same,PBM binding z-score,[7],0.356
same,PBM binding z-score,[8],0.763
same,PBM binding z-score,[9],1.49
same,PBM binding z-score,[10],0.272
CAAACTAGGTCAAAGGTGAAAGTCGAGCCAACCA,PBM binding z-score,[1],8.83
same,PBM binding z-score,[2],8.9
same,PBM binding z-score,[3],5.06
same,PBM binding z-score,[4],3.41
same,PBM binding z-score,[5],4.11
same,PBM binding z-score,[6],4.59
same,PBM binding z-score,[7],0.25
same,PBM binding z-score,[8],7.31
same,PBM binding z-score,[9],1.09
same,PBM binding z-score,[10],4.41
CCTATCAGGCCAGGGTCACTCAAGCATTTCGCTT,PBM binding z-score,[1],0.0359
same,PBM binding z-score,[2],1.06
same,PBM binding z-score,[3],-1.33
same,PBM binding z-score,[4],-0.669
same,PBM binding z-score,[5],1.28
same,PBM binding z-score,[6],2.59
same,PBM binding z-score,[7],-0.206
same,PBM binding z-score,[8],3.5
same,PBM binding z-score,[9],0.157
same,PBM binding z-score,[10],2.74
TTACCAAGGTGAAATGTCGTTGATGCACGCCTTG,PBM binding z-score,[1],2.04
same,PBM binding z-score,[2],2.84
same,PBM binding z-score,[3],0.312
same,PBM binding z-score,[4],0.465
same,PBM binding z-score,[5],0.892
same,PBM binding z-score,[6],0.271
same,PBM binding z-score,[7],-0.455
same,PBM binding z-score,[8],0.706
same,PBM binding z-score,[9],-0.394
same,PBM binding z-score,[10],1.44
CCATACAGGTGAGAAGGTAACTCAGCCTCGATTA,PBM binding z-score,[1],2.08
same,PBM binding z-score,[2],1.63
same,PBM binding z-score,[3],0.397
same,PBM binding z-score,[4],0.148
same,PBM binding z-score,[5],0.629
same,PBM binding z-score,[6],0.166
same,PBM binding z-score,[7],0.14
same,PBM binding z-score,[8],0.725
same,PBM binding z-score,[9],1.02
same,PBM binding z-score,[10],0.628
ATCGAAAGGTCGAAGGTGGGTATACCCACCCGAA,PBM binding z-score,[1],-0.494
same,PBM binding z-score,[2],1.52
same,PBM binding z-score,[3],0.29
same,PBM binding z-score,[4],0.264
same,PBM binding z-score,[5],1.05
same,PBM binding z-score,[6],2.11
same,PBM binding z-score,[7],-0.101
same,PBM binding z-score,[8],3.05
same,PBM binding z-score,[9],-0.341
same,PBM binding z-score,[10],3.51
TCCTGTAGATCAGCAGGTTAAGAAAGCTGGCCAA,PBM binding z-score,[1],1.6
same,PBM binding z-score,[2],-0.214
same,PBM binding z-score,[3],-0.0572
same,PBM binding z-score,[4],-0.0553
same,PBM binding z-score,[5],-0.125
same,PBM binding z-score,[6],0.286
same,PBM binding z-score,[7],-0.41
same,PBM binding z-score,[8],0.585
same,PBM binding z-score,[9],-0.442
same,PBM binding z-score,[10],0.219
GCTACAGGGTCAAGGCCAGAGTACGCGTATTGAT,PBM binding z-score,[1],2.54
same,PBM binding z-score,[2],3.15
same,PBM binding z-score,[3],-0.313
same,PBM binding z-score,[4],0.11
same,PBM binding z-score,[5],2.84
same,PBM binding z-score,[6],4
same,PBM binding z-score,[7],0.0658
same,PBM binding z-score,[8],4.7
same,PBM binding z-score,[9],0.58
same,PBM binding z-score,[10],4.59
ATCTCTAGGTAAGACTCAGTCCAGTGAAGAACGC,PBM binding z-score,[1],1.91
same,PBM binding z-score,[2],1.22
same,PBM binding z-score,[3],-0.449
same,PBM binding z-score,[4],2
same,PBM binding z-score,[5],0.717
same,PBM binding z-score,[6],-0.0905
same,PBM binding z-score,[7],0.481
same,PBM binding z-score,[8],-0.0301
same,PBM binding z-score,[9],0.973
same,PBM binding z-score,[10],0.0795
